Laboratory results reported in PubChem BioAssay.
Calls of active or inactive are those of the source.

Assays:
[1] = binders of probe aFSTL3 on microarray, primary screen, stem cell growth factor project, biochemical, small-molecule microarray, fluorescence 635/667 (AID 1064); conditions: higher = more signal;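 note: measures binding of the biotinylated anti-FSTL3 antibody to printed compounds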
[2] = binders from COS7 lysate, DM2A8 probe, primary screen, torsin A project, cell lysate, small-molecule microarray, fluorescence 635/667 (AID 1065); conditions: higher = more signal, COS7 lysate expressing mutant human TOR1A
[3] = binders of probe aFGF2 on microarray, primary screen, stem cell growth factor project, biochemical, small-molecule microarray, fluorescence 635/667 (AID 1067); conditions: higher = more signal;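 note: measures binding of biotinylated aFGF2 protein to printed compounds on slides; z-score merges feature fluorescence and signal-to-noise across triplicate slides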
[4] = binders of probe aFGF10 on microarray, primary screen, stem cell growth factor project, biochemical, small-molecule microarray, fluorescence 635/667 (AID 1071); conditions: higher = more signal;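 note: score merges 667 nm spot intensity and signal to noise from triplicate slides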
[5] = biological target: Neurogenic locus notch homolog protein 2 (Homo sapiens) (UniProt Q04721); experiment: Notch2 binders on small-molecule microarrays, primary screen, biochemical, small-molecule microarray, 635 nm fluorescence, stem cell growth factors (AID 1073); conditions: Notch2 binding, higher = more signal
[6] = biological target: Pro-neuregulin-1, membrane-bound isoform (Homo sapiens) (UniProt Q02297); experiment: NRG1 binders on small-molecule microarrays, primary screen, psychiatric disease protein project, biochemical, small-molecule microarray, fluorescence 635/667 (AID 1075); conditions: NRG1 binding, 635 nm fluorescence, higher = more signal;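 note: score combines 667 nm spot fluorescence with signal to noise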
[7] = test system: Neuregulin-1 EGF-like domain; experiment: binders of neuregulin-1 EGF-like domain, primary screen, biochemical, small-molecule microarray, 635 nm fluorescence (AID 1081); conditions: small-molecule microarray binding, higher = more signal;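 note: binding of the protein to compounds printed on small-molecule microarray slides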
[8] = FRG1 promoter luciferase signal modulators, primary screen, FRG1 inhibition for FSHD, cell-based, C2C12 myotubes, firefly/Renilla luciferase, luminescence (AID 1084); conditions: higher = more signal, called active from +8 up or from −8 down
[9] = binders of probe aFST on microarray, primary screen, stem cell growth factor project, biochemical, small-molecule microarray, fluorescence 635/667 (AID 1086); conditions: higher = more signal;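 note: score merges 667 nm fluorescence with signal-to-noise of each printed compound spot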
[10] = binders of probe aHhip on microarray, primary screen, stem cell growth factor project, biochemical, small-molecule microarray, fluorescence 635/667 (AID 1087); conditions: higher = more signal;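 note: score merges spot fluorescence at 667nm with spot signal to noise ratio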
[11] = test system: PRMT1 (protein arginine N-methyltransferase 1); experiment: PRMT1 binders on small-molecule microarrays, primary screen, biochemical, small-molecule microarray, 635 nm fluorescence (AID 1088); conditions: small-molecule microarray binding, higher = more signal;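 note: binding of Prmt1 protein to compounds spotted on small-molecule microarray slides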
[12] = yeast growth modulation, basal conditions, primary screen, YJM789 clinical isolate, OD600, 24 h (AID 1089);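 note: growth of clinical yeast isolate S. cerevisiae YJM 789 seeded 1000 cells per well; test concentration not given here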; conditions: S. cerevisiae YJM789 growth, higher = more signal, called active from +8 up or from −8 down
[13] = fission yeast growth modulation, primary screen, strain 972, OD600, 24 h, no modulator (AID 1090);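 note: basal condition with compound alone and no growth modifier present; test concentration not given here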; conditions: S. pombe 972 growth, higher = more signal, called active from +8 up or from −8 down
[14] = S. cerevisiae growth modulation with rapamycin, primary screen, strain BY4716, OD600, 96 h (AID 1091); conditions: higher = more signal, called active from +8 up or from −8 down; note: test concentration not given here
[15] = biological target: Torsin-1A-interacting protein 2 (Homo sapiens) (UniProt Q8NFQ8); experiment: LULL1 binders on small-molecule microarray, primary screen, cell lysate, human LULL1 lysate, 635/667 nm fluorescence (AID 1092); conditions: hLULL1 lysate binding, 635 nm fluorescence, higher = more signal;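 note: probe is lysate of COS7 cells overexpressing human LULL1; score merges per-feature 667 nm fluorescence with signal-to-noise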
[16] = E. coli growth modulation, two-sided OD650, primary screen, E. coli filamentation project, strain DRC41, 24 h (AID 1093); conditions: OD650, 24 h, higher = more signal, called active from +8 up or from −8 down;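 note: MC1000 strain lacking acrAB efflux and sulA so SOS filamentation is blocked; test concentration not given here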
[17] = small-molecule microarray binders of probe aLefty2, primary screen, biochemical, biotinylated probe, 635/667 nm fluorescence (AID 1094); conditions: higher = more signal;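 note: score merges spot fluorescence near 667 nm with spot signal-to-noise ratio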
[18] = test system: Noggin (protein binding on small-molecule microarray); experiment: Noggin binders on small-molecule microarray, primary screen, biochemical, 635/667 nm fluorescence (AID 1095); conditions: 635 nm fluorescence, higher = more signal;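 note: score merges 667 nm feature fluorescence with signal to noise over triplicate slides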
[19] = biological target: Neurogenic locus notch homolog protein 3 (Homo sapiens) (UniProt Q9UM47); experiment: NOTCH3 binders on small-molecule microarray, primary screen, biochemical, 635/667 nm fluorescence (AID 1096); conditions: NOTCH3 binding, 635 nm fluorescence, higher = more signal
[20] = small-molecule microarray binders of probe aEGFR, primary screen, biochemical, biotinylated probe, 635/667 nm fluorescence (AID 1097); conditions: higher = more signal;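 note: probe is a biotinylated anti-EGFR antibody binding compounds printed on slides; score combines fluorescence near 667 nm and signal to noise of each spot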

Chain of Neurogenic locus notch homolog protein 2 (Homo sapiens) (Q04721 whole entry, looked up, canonical isoform): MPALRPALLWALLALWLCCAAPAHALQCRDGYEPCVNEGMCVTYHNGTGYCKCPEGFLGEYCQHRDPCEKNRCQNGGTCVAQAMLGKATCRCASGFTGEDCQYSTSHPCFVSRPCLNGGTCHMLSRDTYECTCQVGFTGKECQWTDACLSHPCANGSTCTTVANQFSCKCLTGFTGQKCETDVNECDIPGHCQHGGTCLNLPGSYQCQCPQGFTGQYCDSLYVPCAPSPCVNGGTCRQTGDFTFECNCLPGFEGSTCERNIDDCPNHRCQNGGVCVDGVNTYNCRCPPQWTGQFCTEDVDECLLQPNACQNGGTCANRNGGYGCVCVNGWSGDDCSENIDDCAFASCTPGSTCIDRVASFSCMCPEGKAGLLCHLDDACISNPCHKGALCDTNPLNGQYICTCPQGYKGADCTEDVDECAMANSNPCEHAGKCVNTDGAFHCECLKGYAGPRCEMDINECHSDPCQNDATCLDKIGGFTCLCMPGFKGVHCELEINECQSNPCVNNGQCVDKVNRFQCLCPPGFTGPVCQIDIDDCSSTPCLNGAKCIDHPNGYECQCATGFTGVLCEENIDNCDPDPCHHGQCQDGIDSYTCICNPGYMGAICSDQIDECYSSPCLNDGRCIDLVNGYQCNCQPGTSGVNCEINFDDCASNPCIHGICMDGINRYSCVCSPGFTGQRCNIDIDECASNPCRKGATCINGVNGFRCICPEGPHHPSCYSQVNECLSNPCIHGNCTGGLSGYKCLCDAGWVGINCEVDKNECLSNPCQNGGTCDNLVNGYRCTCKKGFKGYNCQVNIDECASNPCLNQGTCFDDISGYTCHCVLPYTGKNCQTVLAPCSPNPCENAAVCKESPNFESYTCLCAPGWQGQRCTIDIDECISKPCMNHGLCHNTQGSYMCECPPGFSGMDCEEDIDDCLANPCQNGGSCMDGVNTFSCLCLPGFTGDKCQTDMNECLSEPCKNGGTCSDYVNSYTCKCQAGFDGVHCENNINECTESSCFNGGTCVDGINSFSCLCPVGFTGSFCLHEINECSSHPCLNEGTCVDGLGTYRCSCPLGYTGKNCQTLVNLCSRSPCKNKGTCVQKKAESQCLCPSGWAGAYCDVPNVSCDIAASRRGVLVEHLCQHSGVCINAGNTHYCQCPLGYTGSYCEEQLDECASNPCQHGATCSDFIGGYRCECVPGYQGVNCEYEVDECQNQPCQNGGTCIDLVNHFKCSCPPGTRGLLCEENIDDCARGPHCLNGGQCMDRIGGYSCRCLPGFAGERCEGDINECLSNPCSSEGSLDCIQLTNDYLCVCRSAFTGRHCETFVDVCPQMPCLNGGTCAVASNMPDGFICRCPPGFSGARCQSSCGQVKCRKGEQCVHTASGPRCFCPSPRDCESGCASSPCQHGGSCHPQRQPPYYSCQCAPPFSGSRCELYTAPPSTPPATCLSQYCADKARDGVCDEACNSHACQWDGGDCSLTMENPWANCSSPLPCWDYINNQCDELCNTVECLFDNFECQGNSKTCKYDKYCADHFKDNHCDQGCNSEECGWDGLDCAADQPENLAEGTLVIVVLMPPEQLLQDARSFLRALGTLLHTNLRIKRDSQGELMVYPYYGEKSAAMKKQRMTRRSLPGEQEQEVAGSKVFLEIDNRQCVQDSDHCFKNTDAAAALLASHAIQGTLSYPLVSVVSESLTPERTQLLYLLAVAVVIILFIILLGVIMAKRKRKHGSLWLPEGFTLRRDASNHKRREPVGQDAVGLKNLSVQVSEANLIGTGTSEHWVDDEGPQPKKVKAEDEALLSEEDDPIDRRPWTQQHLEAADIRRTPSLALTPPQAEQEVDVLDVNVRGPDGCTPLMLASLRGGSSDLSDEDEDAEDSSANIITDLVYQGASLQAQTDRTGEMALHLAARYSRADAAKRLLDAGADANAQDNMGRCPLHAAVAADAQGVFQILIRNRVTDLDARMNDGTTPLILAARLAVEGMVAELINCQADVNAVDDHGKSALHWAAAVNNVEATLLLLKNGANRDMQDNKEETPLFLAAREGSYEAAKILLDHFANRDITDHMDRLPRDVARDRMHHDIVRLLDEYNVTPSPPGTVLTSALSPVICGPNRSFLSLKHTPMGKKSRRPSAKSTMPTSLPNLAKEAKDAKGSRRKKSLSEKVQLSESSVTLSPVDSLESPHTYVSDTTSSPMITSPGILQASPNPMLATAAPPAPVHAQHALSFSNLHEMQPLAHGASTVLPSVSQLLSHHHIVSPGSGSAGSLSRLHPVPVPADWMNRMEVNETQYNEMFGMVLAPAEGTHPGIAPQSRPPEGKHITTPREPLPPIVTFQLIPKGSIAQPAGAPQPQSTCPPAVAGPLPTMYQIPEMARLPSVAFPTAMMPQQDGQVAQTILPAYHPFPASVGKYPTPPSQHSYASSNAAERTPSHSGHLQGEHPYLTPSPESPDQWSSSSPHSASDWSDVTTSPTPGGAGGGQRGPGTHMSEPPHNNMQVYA
Chain of Pro-neuregulin-1, membrane-bound isoform (Homo sapiens) (Q02297 whole entry, looked up, the tested form may be a part, canonical isoform): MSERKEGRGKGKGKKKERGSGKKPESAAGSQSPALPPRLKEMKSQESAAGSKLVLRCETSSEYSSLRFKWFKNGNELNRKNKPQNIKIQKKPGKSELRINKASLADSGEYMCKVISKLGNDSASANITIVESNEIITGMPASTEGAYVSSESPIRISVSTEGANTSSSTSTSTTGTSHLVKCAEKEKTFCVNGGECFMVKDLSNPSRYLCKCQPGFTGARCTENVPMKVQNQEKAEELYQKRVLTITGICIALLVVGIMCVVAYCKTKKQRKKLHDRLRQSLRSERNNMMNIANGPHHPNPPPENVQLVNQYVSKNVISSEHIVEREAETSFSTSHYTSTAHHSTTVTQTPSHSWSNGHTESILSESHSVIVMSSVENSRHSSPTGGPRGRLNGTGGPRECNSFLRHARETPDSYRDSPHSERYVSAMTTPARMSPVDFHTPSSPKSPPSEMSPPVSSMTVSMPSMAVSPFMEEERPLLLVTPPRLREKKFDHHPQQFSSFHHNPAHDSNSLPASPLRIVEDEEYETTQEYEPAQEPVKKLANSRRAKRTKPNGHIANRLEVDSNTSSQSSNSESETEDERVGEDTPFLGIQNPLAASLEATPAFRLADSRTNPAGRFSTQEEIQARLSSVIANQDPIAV
Chain of Torsin-1A-interacting protein 2 (Homo sapiens) (Q8NFQ8 whole entry, looked up): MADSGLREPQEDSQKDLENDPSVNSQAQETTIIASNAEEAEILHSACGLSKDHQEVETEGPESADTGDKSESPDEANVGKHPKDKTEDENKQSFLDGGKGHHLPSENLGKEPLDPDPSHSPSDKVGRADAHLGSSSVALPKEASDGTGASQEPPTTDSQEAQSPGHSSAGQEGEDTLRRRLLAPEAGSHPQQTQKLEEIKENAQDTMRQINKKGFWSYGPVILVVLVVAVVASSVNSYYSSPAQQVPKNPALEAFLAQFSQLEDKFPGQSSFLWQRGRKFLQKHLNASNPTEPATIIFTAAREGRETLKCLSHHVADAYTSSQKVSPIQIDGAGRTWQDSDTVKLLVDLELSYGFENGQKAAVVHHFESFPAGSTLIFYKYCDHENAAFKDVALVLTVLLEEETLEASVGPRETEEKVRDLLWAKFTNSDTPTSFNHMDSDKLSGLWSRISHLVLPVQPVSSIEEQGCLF

Compound	composite z-score [1]	composite z-score [2]	composite z-score [3]	composite z-score [4]	composite z-score [5]	composite z-score [6]	composite z-score [7]	z-score [8]	composite z-score [9]	composite z-score [10]	composite z-score [11]	z-score [12]	z-score [13]	z-score [14]	composite z-score [15]	z-score [16]	composite z-score [17]	composite z-score [18]	composite z-score [19]	composite z-score [20]
C=C[C@@H](COC(C)=O)N(C(=O)OC(C)(C)C)S(=O)(=O)c1ccc(Br)cc1	0.0095	1.66	-0.0005	0.358	0.401	0.33	1.01	-3.97 (inactive)	0.157	0.157	0.832	-0.152 (inactive)	-1.54 (inactive)	-0.666 (inactive)	0.519	0.411 (inactive)	0.132	0.841	0.782	0.0709
CC(C)[Si](C#CCCCC#N)(O[C@H](c1ccccc1)c1cn([C@H](CO)Cc2ccccc2)nn1)C(C)C	-0.436	1.22	-0.168	0.202	0.873	1.44	1.21	-0.325 (inactive)	-0.337	0.0373	0.848	-2.62 (inactive)	-11.3 (active)	-4.64 (inactive)	1.25	1.4 (inactive)	-0.181	0.349	1.02	-0.0843
COc1cc2c(cc1OC)CN(C(=O)[C@@H]1[C@H]3C(=O)O[C@H](c4ccccc4)[C@H](c4ccccc4)N3[C@H](c3ccc(OCCO)cc3)[C@@]13C(=O)Nc1ccc(C#CC4(O)CCCCCC4)cc13)CC2	-0.543	0.416	0.0246	1.15	1.14	1.67	1.15	-0.921 (inactive)	0.528	-0.6	1.54	0.972 (inactive)	0.888 (inactive)	5.25 (inactive)	3.19	2.32 (inactive)	-0.438	1.47	1.08	-0.244
O=C1O[C@H](c2ccccc2)[C@H](c2ccccc2)N2[C@H]1[C@@H](C(=O)Nc1nc3ccccc3s1)[C@]1(C(=O)Nc3ccccc31)[C@H]2c1ccc(OCCO)cc1	-0.401	0.292	-0.0734	0.452	1.31	1.29	1.11	3.35 (inactive)	0.778	0.0854	1.31	1.48 (inactive)	1.95 (inactive)	3.31 (inactive)	1.96	0.0528 (inactive)	-0.0446	1.5	1.05	0.0162
C=CCOC(=O)[C@H]1[C@@H]2C(=O)O[C@@H](c3ccccc3)[C@@H](c3ccccc3)N2[C@@H](c2ccc(OCCOC(=O)[C@@H]3C[C@@H]4C(=O)N5CCC[C@H]5C(=O)N4[C@@H]3c3ccc(O)cc3)cc2)[C@]12C(=O)Nc1ccc(I)cc12	0.011	-0.123	-0.201	0.126	0.344	0.929	0.718	0.308 (inactive)	-0.0935	-0.367	1.42	0.882 (inactive)	0.25 (inactive)	2.77 (inactive)	1.03	-0.333 (inactive)	-0.138	0.674	0.169	-0.194
CCCCC(=C=CC[C@@H](O)c1ccccc1OCCO)C[C@@H](O)COCc1ccccc1	-0.0745	0.0282	-0.101	-0.333	-0.768	0.852	0.115	-2.9 (inactive)	-0.462	-0.201	1.13	-1.69 (inactive)	-2.1 (inactive)	-1.26 (inactive)	1.91	1.31 (inactive)	-0.166	0.404	0.185	-0.209
COc1ccc(-c2cc3c(c(CCc4ccccc4)n2)[Si](C(C)C)(C(C)C)OC3)cn1	-0.33	0.239	-0.0537	0.0473	0.247	-0.352	0.197	0.943 (inactive)	0.21	0.113	-0.876	0.275 (inactive)	-0.726 (inactive)	0.333 (inactive)	0.781	-0.43 (inactive)	-0.248	0.325	0.312	-0.0828
CCCCCCCCCCC(O)C1C=CC2C(=O)N(C)C(=O)C2N1Nc1ccc([N+](=O)[O-])cc1[N+](=O)[O-] (stereo not given)	-0.222	-0.254	0.0772	0.131	1.55	1.12	0.975	0.262 (inactive)	0.839	-0.0994	0.195	0.766 (inactive)	0.637 (inactive)	1.35 (inactive)	3.02	-1.68 (inactive)	0.379	-0.894	1.1	0.153
NC(=O)N1C(=O)C2C(C1=O)C1C=C(CCCO)C2C(c2cccs2)N1Cc1cccc(OC(F)(F)F)c1 (stereo not given)	-0.206	0.118	-0.0715	0.354	0.009	1.03	0.753	-1.02 (inactive)	0.0646	-0.0994	1.2	-0.367 (inactive)	-1.7 (inactive)	-0.967 (inactive)	1.77	0.56 (inactive)	-0.123	0.329	0.511	0.0625
Cc1cc(C)cc(N2C(=O)CSC2c2cccc([N+](=O)[O-])c2)c1 (stereo not given)	-0.0703	0.571	-0.0036	0.887	1.17	1.4	1.21	1.07 (inactive)	0.712	-0.0994	1.56	0.0032 (inactive)	0.223 (inactive)	1.37 (inactive)	2.39	1.58 (inactive)	0.154	0.713	1.04	0.213
